From the supplement of paper PMC8253809

Key:
Assay in all cases: growth inhibition (% activity, log2 RLU normalised to DMSO / staurosporine); higher = more growth inhibition
Conditions in all cases: 33 µM
DIPGX29 = tested on: DIPGX29 (H3.3 K27M diffuse intrinsic pontine glioma line)
Procedure, shortened: (§1)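 Approved drugs were tested in triplicate at a single final concentration of about 33 μM for 7 days at 37 °C, 5% CO2, on pHGG cell lines and H9-derived neural stem cells. Readout was CellTiter-Glo luminescence, log2-transformed and scaled per plate to % activity between solvent and positive control wells. The median over replicates gives the growth-inhibition value.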

DIPGX37 = tested on: DIPGX37 (H3.3 K27M diffuse intrinsic pontine glioma line)
Procedure, shortened: as §1

DIPGX7 = tested on: DIPGX7 (H3.3 K27M diffuse intrinsic pontine glioma line)
Procedure, shortened: as §1

DIPGX9 = tested on: DIPGX9 (diffuse intrinsic pontine glioma line)
Procedure, shortened: as §1

HGGX39 = tested on: HGGX39 (paediatric high-grade glioma line)
Procedure, shortened: as §1

HGGX6 = tested on: HGGX6 (H3.3 G34R paediatric high-grade glioma line)
Procedure, shortened: as §1

HNSC = tested on: HNSC
Procedure, shortened: as §1

SUDIPGIV = tested on: SUDIPGIV (diffuse intrinsic pontine glioma line)
Procedure, shortened: as §1

SUDIPGVI = tested on: SUDIPGVI (diffuse intrinsic pontine glioma line)
Procedure, shortened: as §1

SUDIPGXIII = tested on: SUDIPGXIII (diffuse intrinsic pontine glioma line)
Procedure, shortened: as §1

Row | Compound | growth inhibition (DIPGX29) [%] | growth inhibition (DIPGX37) [%] | growth inhibition (DIPGX7) [%] | growth inhibition (DIPGX9) [%] | growth inhibition (HGGX39) [%] | growth inhibition (HGGX6) [%] | growth inhibition (HNSC) [%] | growth inhibition (SUDIPGIV) [%] | growth inhibition (SUDIPGVI) [%] | growth inhibition (SUDIPGXIII) [%]
1 | Cc1ccc2c(Cl)cc(Cl)c(O)c2n1 | 8.88 | 2.78 | 3.99 | 8.04 | 4.68 | 3.09 | 46 | 5.39 | 5.64 | 3.89
2 | CS(=O)(=O)c1ccc(C(=O)Nc2ccc(Cl)c(-c3ccccn3)c2)c(Cl)c1 | 2.56 | 2.2 | 3.42 | 7.16 | 5.46 | 2.09 | 4.02 | 0.0205 | 4.38 | -0.808
3 | O=C(O)c1cccnc1 | 0.555 | 1.13 | 0.846 | 1.6 | 0.355 | 1.52 | -0.701 | -0.463 | 1.65 | -1.24
4 | Cc1cc2c(cc1S(N)(=O)=O)S(=O)(=O)CCC2 | 0.849 | 2.86 | -0.717 | 1.06 | 0.974 | 0.857 | -0.336 | -0.262 | 2.41 | 1.65
5 | CCCCc1nc(Cl)c(CO)n1Cc1ccc(-c2ccccc2-c2nnn[nH]2)cc1 | 1.53 | -1.24 | -0.599 | 0.985 | 0.264 | 1.5 | 2.21 | 0.0281 | 1.16 | 0.404
6 | C=CC(=O)N1CCC[C@@H](n2nc(-c3ccc(Oc4ccccc4)cc3)c3c(N)ncnc32)C1 | 6.19 | 0.894 | 0.519 | 7.17 | 1.36 | 12.5 | 10.8 | -2.32 | 2.15 | -9.86
7 | C[C@@H](O[C@H]1OCCN(Cc2n[nH]c(=O)[nH]2)[C@H]1c1ccc(F)cc1)c1cc(C(F)(F)F)cc(C(F)(F)F)c1 | 8.42 | 0.0612 | 5.7 | 4.43 | 12.5 | 7.33 | 8.95 | 13.5 | 5.21 | 10.1
8 | Nc1nc2[nH]cnc2c(=S)[nH]1 | 23.3 | 12.5 | 5.75 | 17.2 | 25 | 18.7 | 63.7 | 42.5 | -1.02 | 2.55
9 | COc1ccc(-c2nc3ccc(C4=NNC(=O)CC4C)cc3[nH]2)cc1 (stereo not given) | 0.372 | 2.28 | 1.98 | 1.28 | 3.99 | 2.72 | 3 | 5.46 | -4.45 | 0.884
10 | O=C(C[S+]([O-])Cc1ccco1)NC/C=C\COc1cc(CN2CCCCC2)ccn1 (stereo not given) | -1.37 | -2.72 | 0.0817 | -0.604 | -0.28 | 0.0479 | -2.82 | -2.24 | -1.66 | -2.4
11 | CCCC(=O)[O-].[Na+] | -1.17 | -2.44 | -0.966 | 0.792 | 0.723 | 0.649 | -2.84 | -1.12 | 0.269 | 0.879
12 | CC1=NN(c2ccccc2)C(=O)C1 | -3.36 | -1.06 | -0.361 | -0.407 | -0.249 | -3.17 | -4.84 | 1.69 | -1.55 | -0.303
13 | CN(C)CCCOc1nn(Cc2ccccc2)c2ccccc12 | 13.9 | -2.22 | 24.6 | 5.76 | 18.9 | 14.8 | 40.8 | 18.5 | -1.11 | 0.197
14 | Clc1ccc(C(Cn2ccnc2)OCc2ccc(Sc3ccccc3)cc2)c(Cl)c1 (stereo not given) | 2.76 | 0.833 | 2.5 | 4.7 | 11.8 | 8.32 | 14 | 11.4 | 2.82 | 5.1
15 | Cc1ccc(O)c([C@H](CCN(C(C)C)C(C)C)c2ccccc2)c1 | -0.51 | 1.21 | -1.14 | 1.39 | 7.27 | -3.24 | 8.98 | 2 | 1.35 | -1.5
16 | Nc1nc(Cl)nc2c1ncn2[C@@H]1O[C@H](CO)[C@@H](O)[C@@H]1F | 14.6 | 9.43 | 17.6 | 43.6 | 20 | 12.5 | 64.4 | 45 | 2.3 | 14.3
17 | CC(C)c1c(C(=O)Nc2ccccc2)c(-c2ccccc2)c(-c2ccc(F)cc2)n1CC[C@@H](O)C[C@@H](O)CC(=O)O | 16.8 | -10 | 21.8 | 7.54 | 42.1 | 23 | 65.6 | 32.1 | -0.629 | 39.2
18 | Oc1ccc(OCc2ccccc2)cc1 | 2.78 | -1.94 | 5.44 | 2.61 | 1.21 | 1.02 | 10.9 | -2.99 | -1.42 | -1.26
19 | CNC[C@H](O)c1cccc(O)c1 | 0.744 | -0.539 | 2.1 | 0.894 | 4.28 | 0.958 | 3.62 | 0.826 | 0.615 | 0.446
20 | NCC(=O)CCC(=O)O | -0.565 | 0.832 | -1.28 | 0.54 | 0.759 | 1.54 | -1.87 | 0.45 | 0.00902 | 0.537
21 | Nc1cc(C(Cl)=C(Cl)Cl)c(S(N)(=O)=O)cc1S(N)(=O)=O | 0.128 | 3.1 | 1.7 | 0.825 | 2.48 | 1.57 | 1.89 | 1.51 | -1.12 | 1.37

Row | Compound | growth inhibition (DIPGX29) [%] | growth inhibition (DIPGX37) [%] | growth inhibition (DIPGX7) [%] | growth inhibition (DIPGX9) [%] | growth inhibition (HGGX39) [%] | growth inhibition (HGGX6) [%] | growth inhibition (HNSC) [%] | growth inhibition (SUDIPGIV) [%] | growth inhibition (SUDIPGVI) [%] | growth inhibition (SUDIPGXIII) [%]
22 | CCCC(=O)OCOC(=O)C1=C(C)NC(C)=C(C(=O)OC)C1c1cccc(Cl)c1Cl (stereo not given) | 2.13 | 4.21 | 2.32 | 2.4 | 4.32 | -0.314 | 31.7 | 2.85 | 3.35 | -0.196
23 | Cc1nnc(C(=O)NC(C)(C)c2nc(C(=O)NCc3ccc(F)cc3)c(O)c(=O)n2C)o1 | 1.77 | -0.226 | 2.62 | 2.15 | 2.25 | -0.564 | 4.29 | -0.0786 | 2.47 | 0.152
24 | CCN(CC)C(=S)SSC(=S)N(CC)CC | 1.19 | 3.53 | 5.8 | 10.8 | 3.44 | 3.72 | 50 | -0.505 | 1.15 | 0.0312
25 | C=CC[C@@H]1/C=C(\C)C[C@H](C)C[C@H](OC)[C@H]2O[C@@](O)(C(=O)C(=O)N3CCCC[C@H]3C(=O)O[C@H](/C(C)=C/[C@@H]3CC[C@@H](O)[C@H](OC)C3)[C@H](C)[C@@H](O)CC1=O)[C@H](C)C[C@@H]2OC | 1.19 | -1.52 | 3.82 | 4.63 | 9.14 | 3.03 | 6.43 | 4.72 | 5.58 | 2.59
26 | O=C(O)C1(C(=O)O)CCC1.[NH2-].[NH2-].[Pt+2] | -2.53 | 0.00905 | -1.49 | -0.992 | -2.69 | -4.21 | 4.08 | -3.4 | -3.41 | -0.0982
27 | CN(C)[C@@H]1C(O)=C(C(=O)NCN2CCCC2)C(=O)[C@@]2(O)C(O)=C3C(=O)c4c(O)cccc4[C@@](C)(O)[C@H]3C[C@@H]12 | -1.08 | -1.26 | -0.844 | 0.66 | -0.334 | 0.151 | -2.27 | 0.0649 | 2.48 | 0.413
28 | N[C@@H](Cc1ccc(O)c(O)c1)C(=O)O | -0.663 | 0.423 | -0.313 | 0.542 | 2.68 | 1.4 | 0.395 | -0.394 | -1.98 | -0.139
29 | CCCCCCCCCC(=O)NC1C(Oc2c3cc4cc2Oc2ccc(cc2Cl)C(OC2OC(CO)C(O)C(O)C2NC(C)=O)C2NC(=O)C(NC(=O)C4NC(=O)C4NC(=O)C(Cc5ccc(c(Cl)c5)O3)NC(=O)C(N)c3ccc(O)c(c3)Oc3cc(O)cc4c3)c3ccc(O)c(c3)-c3c(OC4OC(CO)C(O)C(O)C4O)cc(O)cc3C(C(=O)O)NC2=O)OC(CO)C(O)C1O (stereo not given) | -0.31 | 0.115 | 0.155 | 0.4 | -1.12 | -0.793 | 0.958 | -1.1 | 0.462 | 2.06
30 | Cc1cn(-c2cc(NC(=O)c3ccc(C)c(Nc4nccc(-c5cccnc5)n4)c3)cc(C(F)(F)F)c2)cn1 | 2.27 | 3.07 | 4.89 | 1.74 | 3.66 | 2.75 | 4.26 | 1.93 | 2.31 | -2.01
31 | C=C1CC[C@H](O)C/C1=C/C=C1\CCC[C@]2(C)[C@@H]([C@H](C)/C=C/[C@H](C)C(C)C)CC[C@@H]12 | 3.21 | 5.04 | 5.34 | 3.65 | 7.46 | 4.35 | 9.22 | 3.53 | 4.49 | 0.866
32 | O=C(c1ccc(OCCN2CCCCC2)cc1)c1c(-c2ccc(O)cc2)sc2cc(O)ccc12 | 8.18 | -0.349 | 22.3 | 1.84 | 6.41 | 7.69 | 1.59 | 0.509 | -4.3 | 2.77
33 | NC(=O)N1c2ccccc2CC(=O)c2ccccc21 | -3.02 | -1.81 | -2.16 | -3.17 | -2.13 | -4.21 | -3.92 | -3.93 | -1.28 | -0.579
34 | Cn1c([N+](=O)[O-])cnc1COC(N)=O | 0.121 | 3.86 | 2.76 | 0.536 | 2.55 | -0.567 | 7.72 | 2.41 | 2.16 | 0.864
35 | CCOC(=O)[C@H](CCc1ccccc1)N[C@H]1CCc2ccccc2N(CC(=O)O)C1=O | -0.274 | -0.666 | 0.62 | -1.51 | -0.668 | -3.48 | 0.9 | -2.69 | -7.43 | -0.0284
36 | CN1CCC(OC(c2ccccc2)c2ccccc2)CC1 | 1.96 | 3.9 | 1.96 | 0.713 | 4.23 | 2.61 | 2.96 | 1.77 | 3.73 | -1.75
37 | CC(c1cc2ccccc2s1)N(O)C(N)=O (stereo not given) | 0.492 | -0.829 | 0.715 | -0.313 | -0.313 | -1.42 | -0.145 | -2.98 | -1.81 | 0.685
38 | C[N+]1(C)CCC(=C(c2ccccc2)c2ccccc2)CC1 | 1.61 | 4.65 | 2.7 | 2.75 | 2.04 | -0.684 | 23.1 | 4.27 | 8.89 | 1.56
39 | CCOc1ccc2nc3cc(N)ccc3c(N)c2c1 | -0.121 | 2.61 | 2.68 | 3.22 | -1.26 | 1.77 | 2.09 | 1.88 | -0.000958 | 1.33
40 | CCN1CCCC1CNC(=O)c1cc(S(=O)(=O)CC)c(N)cc1OC (stereo not given) | 2.92 | -2.18 | 2.4 | -0.361 | 1.17 | -1.1 | 0.824 | 2.02 | -8.92 | -0.464
41 | CC1(C)[C@@H](OC(=O)CCC(=O)O)CC[C@]2(C)[C@H]3C(=O)C=C4[C@@H]5C[C@@](C)(C(=O)O)CC[C@]5(C)CC[C@@]4(C)[C@]3(C)CC[C@@H]12 | -0.0896 | -1.93 | -0.476 | -0.36 | 1.22 | -0.666 | 0.455 | -0.927 | 2.1 | 0.0653
42 | CN[C@@H]1[C@H](O)[C@H](NC)[C@H]2O[C@@]3(O)C(=O)C[C@@H](C)O[C@H]3O[C@@H]2[C@H]1O | 1.24 | 1.47 | 0.532 | 2.81 | 1.18 | -0.547 | 3.02 | 0.676 | 2.4 | 0.316
